In PubChem BioAssay AID743287 (Broad Institute, 2014):
Where “and” joins values, the source holds several entries; their conditions need not be identical. Equal entries are not always repeated. Hit rate of the full screen: of about 370,000 compounds, about 2,300 (0.62%) were called active.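 How the source made its calls: active means lowest replicate activation of at least 40%, so every replicate reaches that level; inactive means the rest.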 The list comes from a sample in which actives are over-represented; it also holds similar structures and randomly drawn compounds.

Assay: GLuc luminescence reporter in INS-1E cells, primary screen for activators of glucose-dependent secretion of insulin (AID 743287);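 further: 0% = median of neutral control wells and 100% = median of IBMX positive control wells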
Conditions: INS-1E GLuc reporter insulin secretion, 2-3 h, at 16.6 µM, active compounds read high

Row | SMILES | activation
1 | O=C(COC(=O)c1cccc(Cl)c1)Nc1ccc2[nH]c(=O)[nH]c2c1 | 5.13% (inactive)
2 | C[C@H](CO)N1C[C@H](C)[C@H](CN(C)S(C)(=O)=O)Oc2ncc(C#CCN(C)C)cc2C1=O | 18.2% (inactive)
3 | C[C@@H]1CN([C@H](C)CO)C(=O)c2cccc(NC(=O)CCCCCC(=O)Nc3ccccc3N)c2O[C@H]1CN(C)Cc1ccc(Oc2ccccc2)cc1 | -51.6% (inactive)
4 | CSc1ccccc1C(=O)NCc1ccccc1 | -6.59% (inactive)
5 | CCC(=O)Nc1ccc2c(c1)C(=O)N(C)C[C@@H](OC)[C@H](C)CN(Cc1cccnc1)[C@@H](C)CO2 | -1.44% (inactive)
6 | C=CCn1cc(Cl)cc(C(=O)Nc2ccccc2)c1=O | 98.4% (active)
7 | Cc1ccc(NC(=O)C2CCN(S(=O)(=O)c3ccc4c(c3)NC(=O)CO4)CC2)cc1C | -23% (inactive)
8 | COc1ccccc1CN1[C@@H]2CNC[C@H]1C2c1ccc(-c2cccc(C#N)c2)cc1 (stereo not given in full) | 0.586% (inactive) and -8.29% (inactive)
9 | C[C@H]1CN([C@@H](C)CO)C(=O)c2cccc(NC(=O)Nc3ccc(C(F)(F)F)cc3)c2O[C@H]1CN(C)CC1CCCCC1 | -0.988% (inactive)
10 | COc1ccc(S(=O)(=O)N(C)C[C@H]2Oc3c(NS(=O)(=O)c4cccs4)cccc3C(=O)N([C@H](C)CO)C[C@@H]2C)cc1 | -10.4% (inactive)
11 | Cc1cc(C(=O)Nc2cccc3c2O[C@H](CN(C)C(=O)Nc2ccccc2)[C@@H](C)CN([C@H](C)CO)C3=O)n(C)n1 | 26.8% (inactive)
12 | CCCN(C)C[C@@H]1OCCCC[C@H](C)Oc2ccc(NS(=O)(=O)c3ccc(C)cc3)cc2C(=O)N([C@H](C)CO)C[C@@H]1C | 7.05% (inactive)
13 | NC[C@H](Cc1ccccc1)NCCc1cc(C(F)(F)F)cc(C(F)(F)F)c1 | 143% (active)
14 | COc1ccccc1C(=O)NC(=S)NC12CC3CC(CC(C3)C1)C2 | 41.4% (active)
15 | COC(=O)C1=C(C)N(Cc2cccc(C(F)(F)F)c2)C(=NCc2cccc(C(F)(F)F)c2)NC1c1ccccc1C(F)(F)F (stereo not given) | 23.9% (inactive)
16 | CCOC(=O)Cn1c(=O)n(Cc2ccc(OC)cc2)c(=O)c2cccnc21 | 46.4% (active)
17 | COc1ccc(CN2[C@@H](CO)[C@@H]3c4ccccc4N(C(=O)Nc4ccccc4)C[C@@H]32)cc1 | -18.4% (inactive)
18 | C[C@@H]1CN([C@@H](C)CO)C(=O)c2cc(NC(=O)Nc3ccccc3)ccc2O[C@H]1CN(C)S(=O)(=O)c1ccccc1 | 6.36% (inactive)
19 | COc1ccccc1CNC(=O)C[C@H]1C[C@@H]2c3cc(NC(=O)Nc4ccccc4F)ccc3O[C@@H]2[C@H](CO)O1 | 13.4% (inactive)
20 | C[C@@H]1CN([C@@H](C)CO)C(=O)c2cccc(N(C)C)c2O[C@H]1CN(C)S(=O)(=O)c1cccs1 | 4.92% (inactive)
